Shiga inhibitor: Shiga toxin inhibition; Vero cells, Shiga toxin protein synthesis inhibition reporter; inhibition, % at 38.7 µM; 9.2% of 290,000 active; AID 2315; in the data active means inhibition mostly above about 28%, no sharp cut-off; inactive means mostly below about 43%; further: 0% is about no effect
Pf growth 48h: P. falciparum growth inhibition at 48 hours (one generation); P. falciparum luciferase growth in erythrocytes, 48 h; AID 504832; Potency, µM (series often up to 28.7 µM), for the others: top-dose activity change, negative = inhibition, hits mostly inhibitors; 5.9% of 310,000 active; further: potency means the concentration at half of the fitted maximal effect; on the % scale 0 is the no-effect control and ±100 the full control effect
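Compounds are pin-transferred into medium, infected erythrocytes (2% hematocrit, 0.1% parasitemia final) are added, and plates sit one parasite generation at 37 C in 5% CO2. Detection reagent is then added and luminescence measured.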
LmPK inhibitor: blocks Leishmania mexicana pyruvate kinase activity; purified LmPK, Kinase-Glo ATP luminescence, 1 h; Potency, µM (highest dose often 57.5 µM), for the others: top-dose activity change, negative = inhibition, usual class: inhibitors; 0.37% of 290,000 active; AID 1721; further: potency means the concentration at half of the fitted maximal effect; on the % scale 0 is the no-effect control and ±100 the full control effect
Target sequence (Q27686 whole entry, looked up): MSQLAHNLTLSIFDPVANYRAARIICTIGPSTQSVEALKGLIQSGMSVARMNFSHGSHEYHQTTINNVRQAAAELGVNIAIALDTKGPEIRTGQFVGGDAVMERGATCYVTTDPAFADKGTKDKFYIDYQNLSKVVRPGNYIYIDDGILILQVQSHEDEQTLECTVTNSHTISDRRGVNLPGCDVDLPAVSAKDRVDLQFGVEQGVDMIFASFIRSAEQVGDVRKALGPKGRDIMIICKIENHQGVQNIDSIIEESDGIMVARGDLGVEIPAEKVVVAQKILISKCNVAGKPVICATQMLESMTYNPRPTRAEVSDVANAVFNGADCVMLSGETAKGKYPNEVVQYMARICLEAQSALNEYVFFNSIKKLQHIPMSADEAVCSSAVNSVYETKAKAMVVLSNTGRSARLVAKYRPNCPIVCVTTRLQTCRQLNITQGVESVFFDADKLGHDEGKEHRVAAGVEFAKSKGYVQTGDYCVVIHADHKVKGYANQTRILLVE
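0.1 nM LmPK, 0.5 mM PEP, 0.1 mM ADP; 50 mM imidazole pH 7.2, 7 mM MgCl2, 50 mM KCl; 1 h RT. Kinase-Glo luminescence readout, normalized to no-enzyme (full inhibition) and uninhibited wells.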
Pf growth 96h: P. falciparum growth inhibition at 96 hour, primary screen for plastid delayed-death inhibitors | AID 504834 | P. falciparum luciferase reporter growth, 96 h | 6.9% of 320,000 active | Potency, µM (top dose mostly 28.7 µM), for the others: top-dose activity change, negative = inhibition, hits mostly inhibitors; further: potency means the concentration at half of the fitted maximal effect; on the % scale 0 is the no-effect control and ±100 the full control effect
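Two-generation exposure (96 h) targets delayed-death phenotype. Reporter parasites carrying integrated firefly luciferase, in red cells at 2% hematocrit and 0.05% parasitemia final, kept at 37 C, 5% CO2; luminescence loss indicates inhibition.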
CHX counter: counter-screen hit for Shiga toxin inhibitors, cycloheximide; cell reporter, cycloheximide protein synthesis inhibition counterscreen; max response, %; 12% of 300,000 active; AID 2314; in the data active means max response mostly above about 13%, no sharp cut-off; inactive means mostly below about 14%; further: read at 38.3 µM for the half of the compounds with a filed dose; 0% is about no effect
The depositor's hits bear a star. A selection: hits, their analogues and other compounds. The true share with any hit is near 22%. Unless noted, the call rests on the fitted dose curve; in most records, active means well fitted inhibition curve with a large enough effect; inconclusive means small, poorly fitted or top-dose-only effect, or another doubt; inactive means no such curve, though single readings can be large or run the other way.

How did C/C(=N\Nc1cc(Cl)nc(C)n1)c1ccccc1 do in these assays?
Shiga inhibitor: 46*; Pf growth 48h: 37%; LmPK inhibitor: 4%; Pf growth 96h: 121%; CHX counter: 28*

How did CCS(=O)(=O)N1CCN(c2ccnc3cc(Cl)ccc23)CC1 do in these assays?
Shiga inhibitor: -5; Pf growth 48h: 12µM*; LmPK inhibitor: -1%; Pf growth 96h: 10µM*; CHX counter: -1

How did Cc1ccc(-c2csc(N3C(=N)SCC3=O)n2)cc1 do in these assays?
Shiga inhibitor: 42*; Pf growth 48h: 232%; LmPK inhibitor: 4%; Pf growth 96h: 140%; CHX counter: 36*

Results for Cc1cccc(OCC(=O)Nc2nccs2)c1C ?
Shiga inhibitor: 67*; Pf growth 48h: 242%; LmPK inhibitor: 4%; Pf growth 96h: inconclusive; CHX counter: 67*

How did O=C(CCC(=O)N1CCOCC1)Nc1nnc(C2CCCCC2)s1 do in these assays?
Shiga inhibitor: 6; LmPK inhibitor: 15%; Pf growth 96h: inconclusive; CHX counter: 7

What do the screens show for `Cc1c(C#N)c2ccccc2n1CC(=O)NCC1CCCO1` (configuration not stated)?
Shiga inhibitor: -1; Pf growth 48h: -13%; LmPK inhibitor: 0%; Pf growth 96h: inconclusive; CHX counter: -4

How did N#CCSc1nc2[nH]ncc2c(=O)n1-c1ccccc1Br do in these assays?
Shiga inhibitor: -24; Pf growth 48h: -38%; LmPK inhibitor: 11µM*; Pf growth 96h: 266%; CHX counter: -6

What do the screens show for `O=C(Nc1ccccc1NC(=O)c1csnn1)c1csnn1`?
Shiga inhibitor: -8; Pf growth 48h: 37%; LmPK inhibitor: 3%; Pf growth 96h: 53%; CHX counter: 2

What do the screens show for `O=C(O)c1ccccc1/C=N/NC(=S)NC1CCCCC1`?
Shiga inhibitor: -2; Pf growth 48h: 10%; LmPK inhibitor: -4%; Pf growth 96h: -8%; CHX counter: -2

Results for O=C(c1ccc2c(c1)OCO2)C1CCCN(C(=O)Nc2ccc(F)cc2F)C1 (configuration not stated) ?
Shiga inhibitor: 18; Pf growth 48h: 20%; LmPK inhibitor: 2%; Pf growth 96h: inconclusive; CHX counter: 18*

What do the screens show for `CC1=C(C(=O)OCc2ccccc2)C(c2ccc3ccccc3c2)NC(=O)N1CCCCCC(=O)O` (configuration not stated)?
Shiga inhibitor: -15; Pf growth 48h: inconclusive; LmPK inhibitor: 1%; Pf growth 96h: 10µM*; CHX counter: -2

Results for CCC1=[N+](CC(=O)c2ccc(Br)cc2)CCn2c(C)ccc21 ?
Shiga inhibitor: 52*; Pf growth 48h: 5.9µM*; LmPK inhibitor: -4%; Pf growth 96h: inconclusive; CHX counter: 15*

How did O=C(NCCc1ccccc1F)N[C@@H](Cc1ccccc1)C(=O)O do in these assays?
Shiga inhibitor: 13; Pf growth 48h: -3%; LmPK inhibitor: 0%; Pf growth 96h: 41%; CHX counter: 6

What do the screens show for `Cc1ccc(N=C2NC(=O)/C(=C/c3cccs3)S2)cc1C`?
Shiga inhibitor: 11; Pf growth 48h: -7%; LmPK inhibitor: 0%; Pf growth 96h: inconclusive; CHX counter: 7

What do the screens show for `c1ccc2[nH]c(CSc3nc4ccccc4s3)nc2c1`?
Shiga inhibitor: 55*; Pf growth 48h: inconclusive; LmPK inhibitor: -8%; Pf growth 96h: -26%; CHX counter: 44*

What do the screens show for `CCN(CC)S(=O)(=O)c1cccc(NC(=O)C2SC(=Nc3ccc(C)cc3C)C(C(=O)NCC3CCCO3)=C2N)c1` (configuration not stated)?
Shiga inhibitor: -23; Pf growth 48h: 9.3µM*; LmPK inhibitor: 3%; CHX counter: -4

How did Cc1ccc(-c2c(CC(=O)O)c(C)nc3sc4c(c23)CCCC4)cc1 do in these assays?
Shiga inhibitor: -8; Pf growth 48h: 15%; LmPK inhibitor: -1%; Pf growth 96h: 7%; CHX counter: -5

What do the screens show for `C#Cc1ccc([C@H]2C=C(C(=O)N3CCN(Cc4ccccc4)CC3)O[C@@H](OCC)[C@@H]2CCCO)cc1`?
Shiga inhibitor: -14; Pf growth 48h: inconclusive; LmPK inhibitor: -1%; Pf growth 96h: 10µM*; CHX counter: 0

What do the screens show for `C/C(CC(=O)N1CCN(C=O)CC1)=N\NC(=O)c1ccc(Cl)cc1`?
Shiga inhibitor: 31; Pf growth 48h: 40%; LmPK inhibitor: -8%; Pf growth 96h: inconclusive; CHX counter: 11*

Results for O=[N+]([O-])c1ccccc1/C=N/Nc1nccnc1Cl ?
Shiga inhibitor: 124*; Pf growth 48h: 92%; LmPK inhibitor: inconclusive; Pf growth 96h: 237%; CHX counter: 50*

Assay outcomes deposited in PubChem BioAssay by National Center for Advancing Translational Sciences (NCATS).
